Source: PubChem
Compounds with a hit are over-represented: about 4.9% of the library has one in this group of screens.
tim23-1 inh – inhibits growth of tim23-1 mutant yeast. inhibition, % at 20 µM. hit rate 1.3% among 330,000. AID 463212. S. cerevisiae tim23-1 growth, BacTiter-Glo luminescence, 24 h;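 active = growth inhibition of the mutant yeast at or above 50%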;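 note: temperature-sensitive mutant grown at 25 °C; plate controls were DMSO-treated mutant yeast for no effect and medium wells lacking yeast for full effect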
SKKanGAS inh – SKKanGAS growth inhibition. inhibition, % at 7.5 µM. S. pyogenes SKKanGAS, kanamycin growth, BacTiter-Glo, 6 h. AID 1662. hit rate 1.3% among 300,000;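 active = mean replicate score, as percent of positive control median, at least 50; inconclusive = mean below 50 but one replicate at or above 50; inactive = mean and every replicate below 50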;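 note: strain carries kanamycin resistance gene driven by streptokinase promoter and grows in 40 µg/ml kanamycin; loss of luminescence reflects streptokinase promoter inhibition or plain growth inhibition; 0% = median of DMSO wells and 100% = positive control at its reference dose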
NLRP3 yeast inh – inhibitors of NALP3 inflammasome in yeast. inhibition, % at 10 µM. hit rate 0.39% among 330,000. Yeast reconstituted NLRP3/ASC/caspase-1, beta-gal luminescence, 24 h. AID 2825;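 active = inhibition of 50% or more; inactive = inhibition below 50%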;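 note: plate controls were induced DMSO wells for no effect and uninduced yeast grown without galactose for full effect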
tim10-1 inh – growth inhibitors of tim10-1 mutant yeast | S. cerevisiae tim10-1 ts strain growth, BacTiter-Glo, 24 h | inhibition, % at 20 µM | hit rate 2.2% among 330,000 | AID 463190;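 active = inhibition of at least 40%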;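 note: mutant grown at 25 °C; 0% = DMSO wells with yeast and 100% = wells holding no yeast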
TIM10 inh – inhibits growth of TIM10 yeast strain; S. cerevisiae TIM10 strain growth, BacTiter-Glo luminescence, 24 h; AID 463195; hit rate 1.4% among 330,000; inhibition, % at 10 µM;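 active = inhibition of 40% or more at the single tested concentration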;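 note: wild-type TIM10 isogenic control strain grown at permissive 25 °C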
NALP1 inh – blocks the NALP1 inflammasome reconstituted in yeast. S. cerevisiae NALP1/ASC/caspase-1 growth, X-gal OD620, 72 h. hit rate 0.61% among 280,000. inhibition, % at 10 µM. AID 2071; in the data active = inhibition mostly above about 24%, no sharp cut-off; inactive = mostly below about 32%
tim23-1 conf – confirmation of tim23-1 mutant yeast growth inhibitors; AID 463218; hit rate 83% among 4,400; S. cerevisiae tim23-1 growth, BacTiter-Glo luminescence, 24 h; inhibition, % at 20 µM; shares compounds with tim23-1 inh;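 active = inhibition above about 39% in either of two replicate wells at 20 µM, limit read from the data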;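 note: temperature-sensitive tim23-1 mutant grown at 25 °C; 0% = DMSO wells with yeast and 100% = medium wells without yeast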
* = called active by the depositor; ? = inconclusive; / = no result shown.

SMILES	tim23-1 inh	SKKanGAS inh	NLRP3 yeast inh	tim10-1 inh	TIM10 inh	NALP1 inh	tim23-1 conf
Cc1ccc(C(=O)C(C)N(C(=O)c2ccc(Cl)cc2Cl)N2C(=O)CCCC2=O)cc1 (configuration not stated)	12	-17	11	21	24	9	/
Cc1ccc(C)c(-c2csc(N/N=C/c3ccco3)n2)c1	56*	5	33	30	18	4	39*
CCc1c(C)c2ccc(OCC(=O)NCC3CCC(C(=O)O)CC3)cc2oc1=O (configuration not stated)	0	8	-7	13	-4	10	/
O=C(CCc1nc(-c2ccccc2)c(-c2ccccc2)o1)OCc1ccc(Br)cc1	-1	0	-7	24	-16	10	/
Cc1cc(OCC(=O)c2ccc(C(F)(F)F)cc2)n2cnnc2n1	96*	4	6	-12	-3	10	0
COc1ccc(C(CNC(=O)C(C)Oc2ccc(Br)cc2)N2CCCC2)cc1 (configuration not stated)	9	0	21	23	18	/	/
COc1ccc(CCNc2oc(-c3ccccc3OC)nc2C#N)cc1	58*	1	25	21	34	-26	62*
COCc1cc(CN(C)C(=O)c2oc3c(F)cccc3c2C)[nH]n1	-8	0	11	10	0	-2	/
Cc1ccc(C(=O)NC(=S)Nc2ccc(CN3CCOCC3)cc2)cc1	52*	0	8	15	-18	10	13
CCn1c(SCC(=O)Nc2nc3ccc(C)cc3s2)nc2c(c1=O)SC(C)C2 (configuration not stated)	52*	19	12	33	-4	6	47*
Cc1nc2ccc(C(=O)Nc3ccccc3Cl)cc2s1	16	-5	26	-5	1	13	/
COc1ccc(CN(CCN(C)C)c2ccccn2)cc1	6	2	2	-15	6	18	/
CCN(CC)C(=O)Oc1ccc(Cl)c2cccnc12	-2	-13	14	-1	-14	1	/
C/C(CCc1oc2c(Br)cc(Br)cc2c1-c1ccc(C)o1)=N\O	58*	7	-5	32	36	4	29
Cc1ccc(NC(=O)C(c2ccccc2)N2CCN(CC(=O)NC3CC3)CC2)cc1 (configuration not stated)	-18	/	5	-17	0	/	/
O=C(N/N=C/c1cccc(O)c1)c1ccc2c(c1)OCCO2	6	-2	1	10	6	22	/
O=C(NNC(=O)c1ccccc1[N+](=O)[O-])c1ccccc1[N+](=O)[O-]	1	/	1	4	-21	-4	/
N=c1n(CCN2CCCCC2)c2ccccc2n1CC(=O)c1ccc(Cl)c(Cl)c1	-35	-5	40	14	-17	25	/
O=C(COc1cccnc1[N+](=O)[O-])Nc1ccc(F)cc1	-4	/	14	2	-1	/	/
CCOc1ccc(NC2c3ccccc3C(=O)N2Cc2ccc3c(c2)OCO3)cc1 (configuration not stated)	13	0	5	10	-8	-13	/
Cc1ccc(-c2nc3n(n2)Cc2ccccc2-3)cc1	54*	4	20	14	20	-11	50*
CSc1nnc(C)c(/C=C/NOCc2ccc(Cl)cc2)n1	54*	-18	12	34	19	-8	72*
CCOC(=O)CC(NC(=O)Cc1cccs1)c1ccccc1Cl (configuration not stated)	23	3	0	30	14	-7	/
CCOC(=O)CSc1ccc2ccccc2n1	9	14	-1	5	10	10	/
CC[C@@]1(c2ccccc2OC)ON(c2ccccc2C(F)(F)F)C1=O	57*	/	11	5	34	/	51*
SMILES	tim23-1 inh	SKKanGAS inh	NLRP3 yeast inh	tim10-1 inh	TIM10 inh	NALP1 inh	tim23-1 conf
COc1cccc(/C=N/NC(=O)CSc2nnc(C)n2-c2ccccc2)c1O	-12	16	10	-4	11	12	/
Cc1cc(C)c2c(=O)cc(C(F)F)oc2c1	-3	3	9	-23	-24	-18	/
COc1ccc([C@H]2CC(=O)C=C(c3cccc(Cl)c3)C2)cc1	51*	/	25	28	28	/	46*
CCOc1ccc(NC(=O)c2ccccc2CO)cc1	58*	1	-1	17	1	13	12
O=C(N/N=C/c1ccc(Cl)cc1Cl)c1ccc2nc[nH]c2c1	8	-7	3	16	-5	22	/
Cc1cc(C)c(CN2CCN(C(=O)Cn3cnc4c(NCc5ccccc5)ncnc43)CC2)c(C)c1	92*	/	/	10	9	/	12
Cc1nc(SCc2nc3cc(Cl)c(F)cc3[nH]2)c2oc3ccccc3c2n1	56*	/	34	33	35	/	50*
C(=N\Nc1nc2ccccc2[nH]1)/c1ccccn1	/	25	/	/	/	-14	/
O=C(Cc1ccc(Br)cc1)Nc1ccc(S(=O)(=O)Nc2ncccn2)cc1	6	7	13	-7	4	12	/
CC1CC1C(=O)Nc1nc2ccc(Cl)cc2s1 (configuration not stated)	56*	5	23	40	34	/	53*
CC(=O)Nc1ccc(-c2c(C)cc3oc(=O)cc(-c4ccccc4)c3c2C)cc1	50*	/	/	28	3	/	33
O=C(/C=C/c1cccc2ccccc12)N1CCOCC1	16	-6	16	17	15	2	/
O=C(N/N=C/CCc1ccccc1)c1ccccc1	55*	-2	3	-3	6	8	6
O=C(NCc1ccc(F)cc1)c1c2c(nc3ccccc13)CCC2	-11	6	5	6	-11	-18	/
Clc1ccc(Cl)c(OCCCCN2CCCCC2)c1	0	8	34	-55	-55	4	/
COc1ccc(OC)c(C(=O)COC(=O)COc2ccccc2)c1	21	/	6	9	18	/	/
O=C(Cn1c(-c2ccccc2)noc1=O)Nc1ccc(N2CCCCCC2)cc1	51*	8	6	39	29	36*	42*
COCOc1ccc(C=O)c(O)c1	13	0	7	4	-7	/	/
CC(C)[C@@H](C(=O)N[C@@H](Cc1ccccc1)C(=O)O)N1C(=O)N2CCc3c([nH]c4ccccc34)[C@@]2(C)C1=O	-4	-2	-12	-9	-2	9	/
O=C(COc1ccc(Br)cc1)NNC(=O)c1ccc(-n2cncn2)c([N+](=O)[O-])c1	4	/	9	-6	6	/	/
